Among the data in ChEMBL document CHEMBL1201862, “PubChem BioAssay data set” (2004) are Potency values, retold here.

Where “and” joins values, the source holds several entries; their conditions need not be identical. Equal entries are not always repeated. Screen size: about 400,000 compounds; about 2,100 (0.53%) were called active. Inconclusive results (about 14%) are left out. The rule behind the calls is not given here. The entries come from a sample that favours actives as a whole.

For the experiment, the target named is Ataxin-2 (Homo sapiens) (UniProt Q99700). Nature of the experiment: qHTS for Inhibitors of ATXN expression. The class given is functional.
Ataxin-2 (Homo sapiens), sequence (Q99700 whole entry): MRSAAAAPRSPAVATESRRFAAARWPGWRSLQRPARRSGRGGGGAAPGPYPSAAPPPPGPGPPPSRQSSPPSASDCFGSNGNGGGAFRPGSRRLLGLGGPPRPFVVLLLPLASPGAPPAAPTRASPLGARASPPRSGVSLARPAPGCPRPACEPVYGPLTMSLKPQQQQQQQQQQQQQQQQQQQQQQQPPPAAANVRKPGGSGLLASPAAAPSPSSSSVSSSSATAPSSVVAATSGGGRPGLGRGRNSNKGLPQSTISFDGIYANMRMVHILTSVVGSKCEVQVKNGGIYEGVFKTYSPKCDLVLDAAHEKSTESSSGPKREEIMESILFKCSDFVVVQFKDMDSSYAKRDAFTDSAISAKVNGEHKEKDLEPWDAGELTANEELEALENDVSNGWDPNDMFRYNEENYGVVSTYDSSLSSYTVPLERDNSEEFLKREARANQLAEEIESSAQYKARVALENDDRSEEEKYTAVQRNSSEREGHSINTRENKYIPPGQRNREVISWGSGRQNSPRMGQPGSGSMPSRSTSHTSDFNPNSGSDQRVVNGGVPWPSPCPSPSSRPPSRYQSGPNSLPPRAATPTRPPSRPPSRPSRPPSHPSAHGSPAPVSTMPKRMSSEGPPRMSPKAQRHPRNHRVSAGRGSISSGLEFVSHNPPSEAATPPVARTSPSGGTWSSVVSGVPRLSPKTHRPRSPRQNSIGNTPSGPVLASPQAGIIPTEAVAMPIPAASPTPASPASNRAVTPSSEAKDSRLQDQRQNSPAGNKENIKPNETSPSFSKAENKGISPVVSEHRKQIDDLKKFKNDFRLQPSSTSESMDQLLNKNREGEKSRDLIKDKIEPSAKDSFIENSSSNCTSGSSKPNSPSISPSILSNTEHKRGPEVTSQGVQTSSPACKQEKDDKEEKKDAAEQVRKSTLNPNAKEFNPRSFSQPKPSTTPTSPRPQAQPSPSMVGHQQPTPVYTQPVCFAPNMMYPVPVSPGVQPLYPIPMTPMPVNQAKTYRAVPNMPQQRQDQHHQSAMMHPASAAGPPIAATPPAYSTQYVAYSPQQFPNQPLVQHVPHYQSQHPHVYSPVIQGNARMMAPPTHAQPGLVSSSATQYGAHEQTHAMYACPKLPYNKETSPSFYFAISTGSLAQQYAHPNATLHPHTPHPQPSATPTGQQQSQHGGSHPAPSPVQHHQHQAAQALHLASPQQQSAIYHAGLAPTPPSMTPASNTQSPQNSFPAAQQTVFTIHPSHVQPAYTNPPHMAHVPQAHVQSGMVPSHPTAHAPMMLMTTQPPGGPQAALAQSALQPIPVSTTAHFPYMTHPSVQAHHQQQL
Consider `CC(=O)N/N=C/c1cc(C(C)C)cc(/C=N/NC(C)=O)c1O`, for which the Potency result is “inactive”.

Turning to `O=C(CN1CCCc2ccccc21)Nc1ccccc1[N+](=O)[O-]`, the Potency entry was “inactive”.

As for `COc1ccccc1CCn1c(N)c(C#N)c2nc3ccccc3nc21`, the Potency result was “inactive”.

Regarding `CN1C(=O)/C(=N\CCc2ccccc2)c2c3ccccc3c(O)c3cccc1c23`, the Potency result was “inactive”.

Consider `Oc1ncnc2sc3c(c12)CN(Cc1ccccc1)CC3`, for which the Potency result is “inactive”.

Turning to `O=C(NN=C1CCCC1)c1[nH]c2ccc(Cl)cc2c1-c1ccccc1`, the Potency entry was “inactive”.

As to `NC(=O)c1c(NC(=O)c2ccc(S(=O)(=O)N3CCOCC3)cc2)sc2c1CCCCC2`, the Potency entry is “inactive”.

Turning to `Cc1ccc(-c2nc3n(n2)C(c2ccccc2C)C=C(c2ccc(Cl)cc2)N3)cc1` (stereo not given), the Potency result is “inactive”.

Regarding `Cc1cccc(OCCCC(=O)N2CCCCCC2)c1C`, the Potency result is “inactive”.

In the case of `COc1cccc(-c2sc3ccccc3c2-c2ccc(OCCN(C)C)cc2)c1`, the Potency was 28.2 µM (active).

Consider `Cc1cccn2c(=O)c3cc(C(=O)NC4CCCC4)c(=N)n(CCc4ccccc4)c3nc12`, for which the Potency entry is “inactive”.

With `CCN1C(=O)/C(=C/C2=Cc3ccccc3OC2C)SC1=S` (stereo not given), the Potency entry is “inactive”.

Take `Cc1c(C(=O)c2no[n+]([O-])c2C(=O)c2cnn(C)c2C)cnn1C`: the Potency is 39.8 µM (active).

With `Cc1ccc(NC(=S)NCc2ccccc2)cc1C`, the Potency result is “inactive”.

Consider `Cc1ccc(Cn2cccc(-c3nc4ccccc4s3)c2=O)cc1`, for which the Potency result is “inactive”.

Consider `Cc1ccc2cccnc2c1N`, for which the Potency result is “inactive”.

Consider `O=C(Cn1sc2ccccc2c1=O)Nc1ccccc1`, for which the Potency was 39.8 µM (active).

Regarding `O=c1c2ccccc2oc2cc(NCCCn3ccnc3)ccc12`, the Potency entry was “inactive”.

Turning to `CCOc1ccc2nc3sc(C(=O)N4CCOCC4)c(N)c3cc2c1`, the Potency result is “inactive”.

Take `CCCCCn1cc[n+](-c2nc3ccccc3nc2[N-]S(=O)(=O)c2ccccc2)c1`: the Potency result was “inactive”.

For `Cc1ccc2[nH]c(CSc3nc(C)ccc3C#N)nc2c1`, the Potency entry was “inactive”.

For the compound `CN1CCC[C@H]1CCNc1ccc2c(=O)c3ccccc3n(C)c2c1`, the Potency result is “inactive”.

With `Cc1ccc(-c2nn3c(C)nnc3s2)cc1NC(=O)c1ccc(-c2ccc(Cl)cc2Cl)o1`, the Potency is 8.91 µM (active).

Turning to `O=C(Nc1ccccc1)Nc1ccccc1C(=O)NCCCN1CCOCC1`, the Potency result is “inactive”.

For `O=C(CCNC(=O)c1ccccc1)Nc1nc2ccccc2s1`, the Potency result is “inactive”.

Take `Cc1ccc(C(=O)O)cc1N1C(=O)c2cccc3c([N+](=O)[O-])ccc(c23)C1=O`: the Potency entry is “inactive”.

In the case of `O=C(CCCCC(=O)NN=Cc1ccc(Cl)cc1)NN=Cc1ccc(Cl)cc1`, the Potency is 39.8 µM (active).

As to `CCc1nnc(N/C=C2/C(=O)N(c3ccc(Cl)cn3)C(=O)c3ccccc32)s1`, the Potency result is “inactive”.

`Cc1cc(C)n2c(=O)c3ccc(Cl)cc3nc2c1C#N`: the Potency entry is “inactive”.

Consider `Cc1ccc(NC(=O)c2[nH]cnc2C(=O)NCCCCCNC(=O)OC(C)(C)C)cc1`, for which the Potency is 39.8 µM (active).

Take `CCCCCCN1C[C@H](n2cc(-c3ccc(F)cc3)nn2)[C@@H](O)C[C@@H]1c1ccc(Cl)cc1`: the Potency is 22.4 µM (active).

Consider `CCc1cccc2c1Sc1ccccc1CC2N1CCNCC1` (stereo not given), for which the Potency is 39.8 µM (active).

Take `CCN1C(=O)CC(C(C)C)N(C2CCCC2)c2nc(Nc3ccc(C(=O)NC4CCN(C)CC4)cc3OC)ncc21` (stereo not given): the Potency was 22.4 µM (active).

In the case of `CCOC(=O)C1(CC2CCCCO2)CCN(S(=O)(=O)c2ccc(OC)cc2)CC1` (stereo not given), the Potency entry was “inactive”.

Take `CCOC(=O)c1ccc(N2C(=O)C=CC2=O)cc1`: the Potency was 39.8 µM (active).

For `CC(C)(C)OC(=O)NCCCCCNC(=O)c1[nH]cnc1C(=O)Nc1cc(Br)ccc1F`, the Potency is 39.8 µM (active).

In the case of `Nc1ccccc1-n1nc2ccc3ccccc3c2n1`, the Potency result was “inactive”.

Turning to `OCCCc1nc2n(n1)C(c1cccc(Cl)c1)C=C(c1ccccc1)N2` (stereo not given), the Potency result is “inactive”.

With `O=C(NCCO)c1cc2cc(Cl)cc(Cl)c2oc1=O`, the Potency result was “inactive”.

Take `Cc1cc(C)c2sc(N(CCCN(C)C)C(=O)c3ccc(S(=O)(=O)N(C)C4CCCCC4)cc3)nc2c1`: the Potency is 35.5 µM (active).

For `Cc1ccc2nc(N3CCN(C(=O)CCC(=O)O)CC3)nc(-c3ccccc3)c2c1`, the Potency entry is “inactive”.

Take `O=C1CN2CCC1C/C2=C\c1ccnc2c(Cl)cccc12` (stereo not given): the Potency entry was “inactive”.

For `COc1cccc(C=O)c1OCCCOc1cccc2cccnc12`, the Potency is 39.8 µM (active).

In the case of `Cc1cnc(C(=O)NC(C)CCc2ccccc2)cn1` (stereo not given), the Potency entry is “inactive”.

Take `COc1ccc(C(=O)/C(=C\c2ccco2)N2C=CC=CC2=C(C#N)C#N)cc1`: the Potency was 1.78 µM (active).

`CCOc1ccc(C(=O)COC(=O)Cn2cnc3c2c(=O)n(C)c(=O)n3C)cc1`: the Potency result was “inactive”.

For `COc1ccc2cc(-c3cc(C(=O)OCC(=O)NC4CCS(=O)(=O)C4)c4ccccc4n3)ccc2c1` (stereo not given), the Potency result was “inactive”.

Consider `CC(=O)c1ccc(N2CCN(C(=O)COc3ccc4ccccc4c3)CC2)cc1`, for which the Potency entry is “inactive”.

`Cn1cc(/C=N/Nc2ccccc2)c2ccccc21`: the Potency result is “inactive”.

Consider `CCN1CCN(c2cc(C)c3cc(NC(=O)c4cccc(OC)c4)ccc3n2)CC1`, for which the Potency result was “inactive”.

On to `COC(=O)[C@]12CCCCC=C1N(Cc1ccc(Cl)cc1Cl)C(=O)[C@H](CC(=O)NCc1ccc(OC)c(OC)c1)C2`, for which the Potency is 25.1 µM (active).

On to `Cn1c(=O)c2c(nc(Sc3ncnn3CC(=O)N3CCOCC3)n2C)n(C)c1=O`, for which the Potency entry was “inactive”.

Take `O=[N+]([O-])c1ccc(/C=N/Nc2ncc(-c3ccccc3)cn2)cc1`: the Potency entry is “inactive”.

`C/C(CCCO)=N/Nc1ccc([N+](=O)[O-])cc1[N+](=O)[O-]`: the Potency result is “inactive”.

Take `CCCCNC(=O)c1ccc(/C=C2\Oc3ccccc3N(C)C2=O)cc1`: the Potency entry was “inactive”.

Turning to `Cc1ccc(-c2nc3cnccn3c2Nc2c(C)cccc2C)o1`, the Potency result is “inactive”.

For `CCCCCCn1c(=O)n2n(c1=O)[C@@H]1CN(S(=O)(=O)c3ccc(C)cc3)C[C@]1(O)[C@@H](OC(=O)NCC1CCCCC1)C2`, the Potency was 31.6 µM (active).

As for `CC[C@@H]1Cc2cc(O)ccc2C2=C1c1ccc(O)cc1C[C@H]2CC`, the Potency was 39.8 µM (active) and 22.4 µM (active).

In the case of `COc1ccc(CCn2c(=S)[nH]c3ccc(N4CCOCC4)cc3c2=O)cc1OC`, the Potency result was “inactive”.

Take `CC(CCc1ccccc1)NC(=O)C1CCC1` (stereo not given): the Potency entry is “inactive”.

With `Cc1cc(O)c(C(=O)/C=C/c2ccccc2)c(=O)o1`, the Potency result was “inactive”.

With `COc1ccc(Nc2ccnc(Nc3ccc(OC)cc3)n2)cc1`, the Potency result was “inactive”.

`FC(F)(F)c1cc(-c2cccs2)nc2cc(-c3cccs3)nn12`: the Potency result was “inactive”.

For `O=C(Nc1ccc([N+](=O)[O-])cc1)Nc1ccc(OC(F)F)c(Cl)c1`, the Potency was 35.5 µM (active).

Turning to `CC(C)NCCCCOc1cccc(Br)c1`, the Potency result is “inactive”.

For `N=C(NOC(=O)c1ccccc1)C(Cc1ccccc1)C(=O)NOC(=O)c1ccccc1` (stereo not given), the Potency was 39.8 µM (active).

For the compound `COc1cc(OC)c(NC(=O)C(C)n2nc(-c3ccc(C)c(C)c3)ccc2=O)cc1Cl` (stereo not given), the Potency is 35.5 µM (active).

On to `O=C1[C@H](Cc2ccccc2)NCC=CC[C@@H](c2ccc(Cl)cc2)N1Cc1ccccc1`, for which the Potency is 35.5 µM (active).

Take `Cc1ccc(C(=O)NC(=S)NCc2ccccc2)cc1Br`: the Potency entry was “inactive”.

Consider `O=C(OCn1ncc(Cl)c(Cl)c1=O)c1cccc(C(F)(F)F)c1`, for which the Potency was 39.8 µM (active).

In the case of `Cc1onc(-c2ccccc2)c1C(=O)OCCOc1ccccc1F`, the Potency entry was “inactive”.

As to `Cc1cnc(NC(=O)c2cc(-c3ccccc3)nn2-c2ccccc2)s1`, the Potency entry was “inactive”.

With `CCOC(=O)C1=C(C)c2ccccc2N(C(=O)OC)C1(C)C(=O)OCC` (stereo not given), the Potency is 35.5 µM (active).

In the case of `COc1ccc(C(C(=O)NC2CCCC2)N(C(=O)c2ccco2)c2cc3c(cc2C(C)=O)OCO3)cc1` (stereo not given), the Potency entry is “inactive”.

Regarding `O=C1NC2c3c(I)sc(I)c3C(=O)C2O1` (stereo not given), the Potency is 39.8 µM (active).

In the case of `COCCCn1c(=N)c(C(=O)NC2CCCC2)cc2c(=O)n3cc(C)ccc3nc21`, the Potency entry is “inactive”.

For `NC(Cc1ccc(C(F)(F)F)cc1)c1csc(NC(=O)Nc2ccccc2)n1` (stereo not given), the Potency was 35.5 µM (active).

For `O=C(Nc1cccc(-c2cn3c(n2)SCC3)c1)c1ccc2c(c1)OCO2`, the Potency entry was “inactive”.

In the case of `Cc1ccc(S(=O)(=O)N2CCN(C(=O)CCn3cncn3)CC2)cc1C`, the Potency result was “inactive”.

Consider `COc1ccccc1NC(=O)N(C)C[C@@H]1OCc2ccccc2-c2c(n(C)c3ccccc23)C(=O)N([C@H](C)CO)C[C@@H]1C`, for which the Potency is 35.5 µM (active).

With `COc1cc2nc(N3CCN(c4cc(C)ccc4C)CC3)nc(N)c2cc1OC`, the Potency was 39.8 µM (active).

Take `O=C(NC(Cc1ccccc1)C(=O)Oc1ccc2c(C(F)(F)F)cc(=O)oc2c1)OCc1ccccc1` (stereo not given): the Potency result was “inactive”.

Consider `Nc1c(C(=O)Nc2ccc(F)cc2)sc2nc(-c3ccco3)ccc12`, for which the Potency entry was “inactive”.

On to `CC(=O)Nc1sc2c(c1C(N)=O)CCN(Cc1ccccc1)C2`, for which the Potency result was “inactive”.

Turning to `Cc1cc(OCC(=O)OCC(=O)NC2CCCCCC2)ccc1Cl`, the Potency result was “inactive”.

As for `Cc1ccc2cc(C#N)c(NCc3ccccc3)nc2c1`, the Potency result is “inactive”.

As for `CCN1C(N(C)CCc2c[nH]c3ccccc23)=N[C@@H](c2cccc(C(F)(F)F)c2)C(C(=O)OC)=C1C`, the Potency is 31.6 µM (active).

For the compound `CCN1C(=O)c2cccc3c(S(=O)(=O)N(C)C)ccc1c23`, the Potency entry was “inactive”.

As to `Cc1cc(=O)oc2c3c4c(cc12)OCCN4CCC3`, the Potency entry was “inactive”.

With `c1ccc(-c2c(-c3ccccc3)n(Cc3ccco3)c3ncnc(NCCCn4ccnc4)c23)cc1`, the Potency is 25.1 µM (active).

Consider `O=C(COC(=O)c1cccnc1O)Nc1ccc(N2CCCCC2)cc1`, for which the Potency result is “inactive”.

`N#CC12COC3(CCCCC3C1(C#N)C#N)OC2=N` (stereo not given): the Potency result is “inactive”.

As for `CC1(C)Cc2c(cnn2-c2cccc(F)c2)C(NC(=O)CSc2ccccn2)C1` (stereo not given), the Potency entry was “inactive”.

Regarding `O=C1CSc2ccc(S(=O)(=O)NCc3ccc(F)cc3)cc2N1`, the Potency entry is “inactive”.

On to `CCOc1ccc(-c2nnn(CCC#N)n2)cc1OC`, for which the Potency entry is “inactive”.

Turning to `CCCCN1C(=O)c2ccc(C(=O)NC3(C)CCS(=O)(=O)C3)cc2C1=O` (stereo not given), the Potency result was “inactive”.

On to `CCC(C(=O)NCCc1ccccc1OC)n1nc(C)c2c(C)n(-c3ccccc3)nc2c1=O` (stereo not given), for which the Potency result was “inactive”.

Consider `COc1ccc(C[C@H]2CN3C(=NC[C@@H]3Cc3ccccc3)N2CCNC(=O)c2ccc(C)c(Br)c2)cc1`, for which the Potency is 22.4 µM (active).

Consider `Cc1c(O)ccc2c(-c3ccccc3)cc(=O)oc12`, for which the Potency entry is “inactive”.

With `Cc1ccc(C(=O)Nc2ccc3c(c2)OCO3)cc1NC(=O)c1ccco1`, the Potency entry was “inactive”.
